The record followed here is PubChem BioAssay AID1851 (National Center for Advancing Translational Sciences (NCATS), 2009).

The campaign covered roughly 16,000 compounds. About 4,000 (25%) were called active. Another 26% or so got no clear call; they are omitted. A selection follows. Values without a mark were called inactive. Calls come from the whole dose curve; as a rule, active = well fitted curve in the direction sought with a large enough effect; inconclusive = small, poorly fitted or top-dose-only effect, or effect the other way; inactive = no such curve, though single readings can be large or run the other way.
% is set by controls: 0 for no effect and ±100 for the full control effect.

For this assay, the target named is Cytochrome P450 2C9 (Homo sapiens) (UniProt P11712). The assay can be described thus: Cytochrome panel assay with activity outcomes. The settings on record: recombinant CYP, pro-luciferin dealkylation, luminescence, p450-cyp2c9; series mostly up to 57.1 µM; activity, negative = inhibition: at the top concentration.
Chain of Cytochrome P450 2C9 (Homo sapiens) (P11712 whole entry, looked up): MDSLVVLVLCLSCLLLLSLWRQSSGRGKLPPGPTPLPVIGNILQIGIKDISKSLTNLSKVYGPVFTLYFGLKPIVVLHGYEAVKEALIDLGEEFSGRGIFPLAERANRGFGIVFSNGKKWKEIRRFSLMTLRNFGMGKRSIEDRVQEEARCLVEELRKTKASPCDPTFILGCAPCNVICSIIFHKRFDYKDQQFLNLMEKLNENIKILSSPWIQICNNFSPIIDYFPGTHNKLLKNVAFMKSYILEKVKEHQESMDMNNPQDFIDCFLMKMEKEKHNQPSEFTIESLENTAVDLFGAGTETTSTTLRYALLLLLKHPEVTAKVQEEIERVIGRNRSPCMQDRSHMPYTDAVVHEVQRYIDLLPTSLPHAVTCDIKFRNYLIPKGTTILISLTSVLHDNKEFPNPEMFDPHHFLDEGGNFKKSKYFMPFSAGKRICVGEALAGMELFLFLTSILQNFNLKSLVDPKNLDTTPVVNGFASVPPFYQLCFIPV
Regarding `Cc1cccc(CNc2cc(-c3ccc(N(C)C)cc3)ncn2)c1`, the activity, negative = inhibition is -14.7% [at 2.29 µM].
Take `CC(=O)C[C@H](c1ccc([N+](=O)[O-])cc1)c1c(O)c2ccccc2oc1=O`: the concentration at half-maximal activity (AC50) (as a rule, the midpoint of the concentration-response curve, whichever way the signal moves) is 0.631 µM (active).
As for `CCNc1ncc2nc(-c3cccs3)c(=O)n(Cc3cccc(OC)c3)c2n1`, the “activity, negative = inhibition” value is -11%.
For the molecule `O=C(Oc1ccccc1)N1CCC2(CC1)CN(c1ccncc1)C2`, the AC50 was 3.16 µM (active).
In the case of `CCOCc1cnc(C)nc1NCC(=O)c1c(C)[nH]c2ccccc12`, the “activity, negative = inhibition” value was 2.81%.
For the molecule `CCCS(=O)(=O)N1CCCC(C(=O)NCCCOC(C)C)C1` (centres undefined), the AC50 entry was “inactive”.
The same measure, in the same setting: in the case of `Cc1ccc(C(=O)NNC(=O)CSc2nnc(-c3ccncc3)n2-c2ccc(C)cc2)cc1` it was 5.01 µM (active).
Consider `COc1ccc(CN(C(=O)Cc2cccs2)C(C(=O)NC2CCCC2)c2ccncc2)cc1` (centres undefined), for which the AC50 is 5.01 µM (active).
`CC(Cc1ccccc1)N/C=C1\CC(=O)NC1=O` (centres undefined): the “activity, negative = inhibition” value was 6.55%.
Still for that read-out and setting: in the case of `COc1cc(CNCc2cccs2)ccc1OCC(N)=O` it was 3.66%.
On to `C[N+](C)(C)/N=C\c1ccc(O)c(O)c1`, for which the activity, negative = inhibition was -5.12% [at 11.4 µM].
Consider `CCCC/C=C/C(NC(=O)c1ccco1)c1ccccc1` (centres undefined), for which the AC50 is 15.8 µM (active).
In the case of `O=P(O)(CCP(=O)(O)c1ccccc1)c1ccccc1`, the activity, negative = inhibition is 2.87% [at 11.4 µM].
Still for that read-out and setting: in the case of `Cc1noc(C)c1-c1nc(N(C)C)c2ccccc2n1` it was 27.2% [at 2.29 µM].
Consider `Cc1cc(CNC(=O)[C@@H]2C[C@H]2[C@@H](NP(=O)(c2ccccc2)c2ccccc2)c2ccccc2)nn1C`, for which the “activity, negative = inhibition” value was -1.27%.
In the case of `COc1ccc(-c2nc3cnc(N4CCN(C)CC4)nc3n(CCc3ccccc3)c2=O)cc1`, the “activity, negative = inhibition” value was 2.38%.
As to `CO[C@@H]1COC(=O)C/C=C\[C@@H](C)[C@@H]2C=C[C@H](O)[C@@H](COC(=O)CCC[C@H]1C)O2`, the activity, negative = inhibition is -8.54% [at 11.4 µM].
As for `COCCCNC(=O)C(=O)N/N=C/c1ccc(OCC(=O)Nc2cccc(Cl)c2C)c(OC)c1`, the “activity, negative = inhibition” value was -2.04%.
Consider `COC(=O)N1CCC2(CC1)CN(c1ccncc1)C2`, for which the AC50 entry is “inactive”.
The same measure, in the same setting: as for `Cc1ccc(-n2c(N)c(C(=O)NCc3ccco3)sc2=S)cc1`, the figure is 14.1 µM (active).
As to `CCNC(=S)NNC(=O)c1cc(C2CC2)nc2ccccc12`, the AC50 was 2 µM (active).
Take `CCCC[C@H]1C[C@@H]1[C@@H]1N(P(=O)(c2ccccc2)c2ccccc2)C[C@@](O)(c2ccccc2)CC12CC2`: the “activity, negative = inhibition” value was -27.2%.
`Cn1c(=O)c2c(nc(N3CCN(c4ccccn4)CC3)n2Cc2ccc(Cl)cc2Cl)n(C)c1=O`: the “activity, negative = inhibition” value was -25.2%.
The same measure, in the same setting: in the case of `Cc1ccc(NC(=O)CN(C)C(=O)CSc2n[nH]c(N)n2)cc1` it was -22.5%.
Take `CCSc1nnc(NC(=O)COc2ccc3ccccc3c2)s1`: the AC50 was 0.224 µM (active).
On to `Cc1cc(Cl)ccc1Oc1ncnc2oc(-c3ccccc3)cc12`, for which the AC50 is 4.47 µM (active).
The same measure, in the same setting: in the case of `COc1ccc(CNC(=O)c2csc(Cc3ccc(Cl)cc3)n2)cc1` it was 3.98 µM (active).
In the case of `C[n+]1cc2c3c(ccc2c2ccc4cc5c(cc4c21)OCO5)OCO3`, the “activity, negative = inhibition” value was -18.7%.
On the same count and under the same terms, as for `COc1ccc2c(C)cc(N3CCOCC3)nc2c1`, the figure is 11.4%; as for `COc1ccc(-n2c(=O)c(-c3ccc(F)c(F)c3)nc3cncnc32)cc1`, 3.26%; as for `CN(C)c1ccc(-c2ccc3ncnc(NCc4ccccc4)c3c2)cc1`, -24.6% [at 2.29 µM].
For `CCOC(=O)N/N=C1/C[C@@H](O)[C@@H](O)[C@@H]2[C@@H]3C(=O)N(Cc4ccccc4)C(=O)[C@H]3CC[C@H]12`, the activity, negative = inhibition was -12.9% [at 11.4 µM].
As for `O=C(c1ccccc1)c1ccc2nc(-c3ccc(NC(=O)c4ccccc4Br)cc3)[nH]c2c1`, the AC50 is 2 µM (active).
Regarding `Cc1c(OC(=O)c2ccc([N+](=O)[O-])cc2)c2c(c[n+]1C)COC(C)(C)OC2`, the “activity, negative = inhibition” value was -21.7%.
Take `COc1cccc(-c2nnc3n2N=C(C(C)(C)C)CS3)c1`: the concentration at half-maximal activity (AC50) is 17.8 µM (active).
On to `O=C(Oc1ccccc1)N1CCC2(CC1)CCN(c1ncccn1)CC2`, for which the half-maximal activity concentration (AC50) was 15.8 µM (active).
As for `Cc1nc2cnc(Nc3ccccc3)nc2n(CCc2ccccc2)c1=O`, the AC50 result was “inactive”.
As to `N#Cc1c(N)nc2c(c1-c1cccc(O)c1)CCCCCC2`, the AC50 is 8.91 µM (active).
Regarding `Cn1c(=O)c2c(nc(Cl)n2Cc2ccc(Cl)c(Cl)c2)n(C)c1=O`, the half-maximal activity concentration (AC50) was 6.31 µM (active).
For `Cn1c(=O)[nH]c(=O)c2c1nc(CN(Cc1ccccc1)Cc1ccccc1)n2CCN1CCOCC1`, the AC50 is 15.8 µM (active).
With `O=C(Nc1c[nH]c(=O)[nH]c1=O)Oc1ccccc1`, the activity, negative = inhibition was 1.86% [at 11.4 µM].
In the case of `COc1ccc(-c2cnnn2-c2ccc(NC(=O)c3ccco3)cc2)cc1OC`, the AC50 is 2.24 µM (active).
Consider `COc1ccc(NC(=O)N2CC[C@@]3(CCCN(S(C)(=O)=O)C3)C2)cc1`, for which the “activity, negative = inhibition” value was 7.02%.
For `Clc1ccccc1-c1ccc2ncnc(NCCN3CCOCC3)c2c1`, the activity, negative = inhibition was 24.6% [at 2.29 µM].
Regarding `O=C(CSc1nc2ccccc2[nH]1)NCCN1CCCCC1`, the “activity, negative = inhibition” value was -28.8%.
As for `Cc1nc(SCc2cccc(Oc3ccccc3)c2)n[nH]1`, the AC50 is 15.8 µM (active).
As to `O=c1c(-c2cccs2)nc2cnc(Nc3ccccc3)nc2n1C[C@H]1CCCO1`, the AC50 result was “inactive”.
As for `NC(=O)N1c2ccccc2C=Cc2ccccc21`, the “activity, negative = inhibition” value was -13.6% [at 25.6 µM].
On the same count and under the same terms, as for `CC(C)=C[C@H]1[C@@H](C(=O)Oc2ccccc2C(C)C)C1(C)C`, the figure is -15.1% [at 11.4 µM].
